Measurements published in PubChem BioAssay AID1159580 (chemical genetic matrix, 2015).
Out of some 5,500 compounds screened, about 2,000 (36%) were called active. Not shown: some 18% with an inconclusive outcome. Cut-off read from the data, not from the text of the source: active = normalized growth mostly below about 0.91 (no sharp cut-off); inconclusive = no clear call, values can overlap the other calls; inactive = mostly above about 0.92. The list shows a part of the results.

Assay: chemical genetic growth profiling, strain panel (AID 1159580);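 note: tested at 20 µM; growth read once vehicle control cultures reached saturation at 30 °C; 1 = growth at the plate median or of vehicle wells; lower values mean less growth of the strain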
Settings: growth OD

Measured: normalized growth

COc1c(O)cc2c(c1O)[C@H]1O[C@H](CO)[C@@H](O)[C@H](O)[C@@H]1OC2=O
inactive: S. cerevisiae deletion strains, locus YKL009W, strain mrt4, stronger effect = lower value 1.01 | S. cerevisiae deletion strains, locus YKL068W, stronger effect = lower value 1.01 | S. cerevisiae deletion strains, locus YKL085W, strain MDH1 (second series), stronger effect = lower value 1 | S. cerevisiae deletion strains, locus YKL085W, strain MDH1, stronger effect = lower value 1 | S. cerevisiae deletion strains, locus YKL160W, strain elf1, stronger effect = lower value 1.03 | S. cerevisiae deletion strains, locus YKL190W, strain CNB1, stronger effect = lower value 0.975 | S. cerevisiae deletion strains, locus YKR001C, strain vps1, stronger effect = lower value 1.01 | S. cerevisiae deletion strains, locus YKR026C, strain gcn3, stronger effect = lower value 1.01 | S. cerevisiae deletion strains, locus YKR091W, strain srl3, stronger effect = lower value 1.02 | S. cerevisiae deletion strains, locus YLL001W, strain dnm1, stronger effect = lower value 1.03 | S. cerevisiae deletion strains, locus YLL026W, stronger effect = lower value 1.01 | S. cerevisiae deletion strains, locus YLL041C, strain sdh2, stronger effect = lower value 1.02 | S. cerevisiae deletion strains, locus YLR027C, strain aat2, stronger effect = lower value 1.02 | S. cerevisiae deletion strains, locus YLR039C, strain RIC1, stronger effect = lower value 1.04 | S. cerevisiae deletion strains, locus YLR058C, strain SHM2, stronger effect = lower value 0.986 | S. cerevisiae deletion strains, locus YLR102C, strain apc9, stronger effect = lower value 1 | S. cerevisiae deletion strains, locus YLR113W, strain HOG1, stronger effect = lower value 0.985 | S. cerevisiae deletion strains, locus YLR221C, strain rsa3, stronger effect = lower value 1.02 | S. cerevisiae deletion strains, locus YLR258W, strain gsy2, stronger effect = lower value 1.04 | S. cerevisiae deletion strains, locus YLR262C, strain YPT6 (second series), stronger effect = lower value 1.06 | S. cerevisiae deletion strains, locus YLR262C, strain YPT6, stronger effect = lower value 1.07 | S. cerevisiae deletion strains, locus YLR268W, strain sec22, stronger effect = lower value 1.01 | S. cerevisiae deletion strains, locus YLR320W, strain mms22, stronger effect = lower value 1.05 | S. cerevisiae deletion strains, locus YLR330W, strain CHS5, stronger effect = lower value 1.01 | S. cerevisiae deletion strains, locus YLR342W, strain FKS1 (second series), stronger effect = lower value 0.902 | S. cerevisiae deletion strains, locus YLR342W, strain FKS1, stronger effect = lower value 1.02 | S. cerevisiae deletion strains, locus YLR357W, strain rsc2, stronger effect = lower value 1.01 | S. cerevisiae deletion strains, locus YLR370C, strain arc18, stronger effect = lower value 1.02 | S. cerevisiae deletion strains, locus YLR371W, strain rom2, stronger effect = lower value 1.01 | S. cerevisiae deletion strains, locus YLR384C, strain iki3, stronger effect = lower value 1.01 | S. cerevisiae deletion strains, locus YLR418C, strain cdc73, stronger effect = lower value 1.02 | S. cerevisiae deletion strains, locus YML016C, strain PPZ1, stronger effect = lower value 1 | S. cerevisiae deletion strains, locus YML032C, strain rad52, stronger effect = lower value 0.999 | S. cerevisiae deletion strains, locus YML120C, strain ndi1, stronger effect = lower value 1.03 | S. cerevisiae deletion strains, locus YML124C, strain tub3, stronger effect = lower value 1.01 | S. cerevisiae deletion strains, locus YMR058W, strain fet3, stronger effect = lower value 1.01 | S. cerevisiae deletion strains, locus YMR078C, strain ctf18, stronger effect = lower value 1.01 | S. cerevisiae deletion strains, locus YMR125W, strain sto1, stronger effect = lower value 1.02 | S. cerevisiae deletion strains, locus YMR129W, stronger effect = lower value 1.02 | S. cerevisiae deletion strains, locus YMR205C, strain PFK2, stronger effect = lower value 1.03 | S. cerevisiae deletion strains, locus YMR223W, strain ubp8, stronger effect = lower value 0.993 | S. cerevisiae deletion strains, locus YMR231W, strain pep5, stronger effect = lower value 1.02 | S. cerevisiae deletion strains, locus YMR263W, strain SAP30, stronger effect = lower value 0.993 | S. cerevisiae deletion strains, locus YMR307W, strain GAS1, stronger effect = lower value 0.828 | S. cerevisiae deletion strains, locus YNL067W, strain RPL9B, stronger effect = lower value 0.97 | S. cerevisiae deletion strains, locus YNL071W, strain lat1, stronger effect = lower value 1.03 | S. cerevisiae deletion strains, locus YNL128W, strain TEP1, stronger effect = lower value 1.01 | S. cerevisiae deletion strains, locus YNL153C, strain GIM3, stronger effect = lower value 0.999 | S. cerevisiae deletion strains, locus YNL183C, strain NPR1, stronger effect = lower value 0.933 | S. cerevisiae deletion strains, locus YNL209W, strain ssb2, stronger effect = lower value 1.02 | S. cerevisiae deletion strains, locus YNL233W, strain BNI4, stronger effect = lower value 0.939 | S. cerevisiae deletion strains, locus YNL248C, strain rpa49, stronger effect = lower value 1.01 | S. cerevisiae deletion strains, locus YNL250W, strain rad50, stronger effect = lower value 1.02 | S. cerevisiae deletion strains, locus YNL271C, strain bni1, stronger effect = lower value 1.02 | S. cerevisiae deletion strains, locus YNL298W, strain CLA4, stronger effect = lower value 1.02 | S. cerevisiae deletion strains, locus YNL307C, strain MCK1, stronger effect = lower value 1.01 | S. cerevisiae deletion strains, locus YNL322C, strain KRE1 (second series), stronger effect = lower value 1.02 | S. cerevisiae deletion strains, locus YNR049C, strain mso1, stronger effect = lower value 1.02 | S. cerevisiae deletion strains, locus YNR052C, strain pop2, stronger effect = lower value 0.998 | S. cerevisiae deletion strains, locus YOL006C, strain TOP1, stronger effect = lower value 0.973 | S. cerevisiae deletion strains, locus YOL012C, strain htz1 0.964 | S. cerevisiae deletion strains, locus YOL147C, strain pex11, stronger effect = lower value 1 | S. cerevisiae deletion strains, locus YOR001W, strain rrp6, stronger effect = lower value 1.01 | S. cerevisiae deletion strains, locus YOR061W, strain CKA2, stronger effect = lower value 0.995 | S. cerevisiae deletion strains, locus YOR069W, strain VPS5, stronger effect = lower value 0.985 | S. cerevisiae deletion strains, locus YOR070C, strain gyp1, stronger effect = lower value 1.01 | S. cerevisiae deletion strains, locus YOR080W, strain dia2, stronger effect = lower value 1.02 | S. cerevisiae deletion strains, locus YOR083W, strain WHI5, stronger effect = lower value 1.03 | S. cerevisiae deletion strains, locus YOR106W, strain vam3, stronger effect = lower value 1.02 | S. cerevisiae deletion strains, locus YOR136W, strain idh2, stronger effect = lower value 1.02 | S. cerevisiae deletion strains, locus YOR144C, strain elg1, stronger effect = lower value 1.01 | S. cerevisiae deletion strains, locus YOR184W, strain ser1, stronger effect = lower value 1.02 | S. cerevisiae deletion strains, locus YOR231W, strain MKK1, stronger effect = lower value 0.961 | S. cerevisiae deletion strains, locus YOR265W, strain rbl2, stronger effect = lower value 1.02 | S. cerevisiae deletion strains, locus YOR270C, strain vph1, stronger effect = lower value 1.06 | S. cerevisiae deletion strains, locus YOR290C, strain snf2, stronger effect = lower value 0.992 | S. cerevisiae deletion strains, locus YOR316C, strain cot1, stronger effect = lower value 1.01 | S. cerevisiae deletion strains, locus YPL051W, strain arl3, stronger effect = lower value 1.01 | S. cerevisiae deletion strains, locus YPL055C, strain LGE1, stronger effect = lower value 0.967 | S. cerevisiae deletion strains, locus YPL078C, strain atp4, stronger effect = lower value 1.03 | S. cerevisiae deletion strains, locus YPL106C, strain sse1, stronger effect = lower value 1.02 | S. cerevisiae deletion strains, locus YPL240C, strain hsp82, stronger effect = lower value 1.02 | S. cerevisiae deletion strains, locus YPL241C, strain CIN2, stronger effect = lower value 0.991 | S. cerevisiae deletion strains, locus YPL256C, strain CLN2, stronger effect = lower value 0.935 | S. cerevisiae deletion strains, locus YPR119W, strain clb2, stronger effect = lower value 1.01 | S. cerevisiae deletion strains, locus YPR141C, strain kar3, stronger effect = lower value 1.01 | S. cerevisiae deletion strains, locus YPR163C, strain tif3, stronger effect = lower value 1 | S. cerevisiae deletion strains, locus YPR167C, strain met16, stronger effect = lower value 1.02 | S. cerevisiae deletion strains, strain wtn01, stronger effect = lower value 1.01 | S. cerevisiae strains, strain wild type, stronger effect = lower value 0.957
